Screening results as filed in PubChem.
Peg3 promoter – reduces Peg3 promoter-driven luciferase expression in HeLa. HeLa PEG-Prom luciferase reporter, luminescence, overnight. inhibition, % at 20 µM. 360,000 tested, 1.7% active;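 active means inhibition of at least 50% at 20 µM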
MITF TRPM1 inh – inhibitors of MITF-driven TRPM1 promoter in melanoma cells. SK-MEL-5 TRPM1 promoter luciferase, 24 h. inhibition, % at 12.5 µM. 330,000 tested, 0.83% active;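 active means mean inhibition across replicates of 60% or more, whatever share of single replicates reaches that level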
LMP1 NFkB inh – Epstein-Barr LMP1 NF-kappaB reporter inhibition; LMP1-induced NF-kappaB luciferase reporter cells, luminescence; inhibition, % at 12.5 µM; 350,000 tested, 0.69% active; AID 504558; in the data active means inhibition above about 41%
TROY signal inh – inhibitors of TROY-dependent NF-kB signaling; 360,000 tested, 0.98% active; inhibition, % at 10 µM; Q293 LMP1-TROYcd NF-kB luciferase reporter, 4 h; AID 1347056;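 active means compounds whose plate-normalised and pattern-corrected inhibition of the luciferase reporter signal at the single screening dose is 50% or more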
Shn3 3UTR inh – Schnurri-3 reporter inhibition in Clone20 osteoblasts | 360,000 tested, 0.52% active | Clone20 osteoblast Shn3 3'UTR firefly luciferase, 24 h | AID 588674 | inhibition, % at 12.5 µM;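 active means mean inhibition of at least 75% with every replicate also reaching 75%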
TWEAK Fn14 block – inhibitors of TWEAK-Fn14 interaction signaling; AID 1159606; inhibition, % at 10 µM; 360,000 tested, 2% active; TWEAK-stimulated Fn14 reporter cells, luciferase luminescence, 8 h; in the data active means inhibition above about 50%
Hits are given with their value; i = inactive; nt = not tested or not shown. This is a sample that favours compounds with a hit; in the whole collection about 4.1% have one here.

SMILES	Peg3 promoter	MITF TRPM1 inh	LMP1 NFkB inh	TROY signal inh	Shn3 3UTR inh	TWEAK Fn14 block
CCN1CCCC1CNC(=O)c1ccc2c(c1)NC(=O)/C(=C\c1ccc(OC)c(OC)c1)S2 (configuration not stated)	i	87.4	i	i	i	i
CC(=O)Oc1ccc(Cn2c(C)c(C(=O)NCc3ccc4c(c3)OCCO4)sc2=O)cc1	i	nt	nt	67	i	i
NC(=O)CSc1nnc(-c2ccc3c(c2)OCO3)o1	i	i	i	i	i	i
Cc1ccc(C)c(/C=N/NC(=S)NCCc2ccccc2)c1	i	i	i	i	i	i
O=C1CC(=O)N(Cc2ccco2)C(=S)N1	i	i	i	i	i	51
Cc1cc2c(cc1C)CSC(c1c(O)ccc3ccccc13)SC2	62	i	i	i	i	75
COc1cc(OC)nc(C(NC(=O)C2CCN(Cc3c[nH]c4ccccc34)CC2)c2ccc(Cl)cc2)n1 (configuration not stated)	101.2	nt	nt	i	i	i
C[C@H]1COc2cc(N3CCC[C@@H]3CO)ccc2S(=O)(=O)N1	nt	nt	nt	i	nt	i
O=C(CNC(=O)c1ccccc1F)c1ccccc1	i	i	i	i	i	62
CCN(CC(=O)NCc1cccs1)C(=O)/C=C/c1cc(OC)c(OC)c(OC)c1	i	i	i	i	i	i
O=[N+]([O-])c1cc(S(=O)(=O)Oc2ccccc2)ccc1Cl	107	87	i	i	i	i
COc1cc(/C=N/NC(=O)COc2cc(C)cc(C)c2)ccc1OS(=O)(=O)c1ccc(C)cc1	i	i	i	i	i	62
CCN(CC)c1ccc(/C=N/NC(=O)c2c(-c3ccccc3)noc2C)cc1	i	i	i	53	i	i
CN(CCC#N)C(=S)Nc1ccc(F)cc1	i	i	57	i	i	i
O=C(Nc1ccccc1Cl)c1cc(C2CCCCN2S(=O)(=O)c2ccc(F)cc2F)on1 (configuration not stated)	i	nt	nt	i	i	i
CCN(CC)c1ccc(/C=C2/C(=O)c3ccc(C(=O)O)cc3C2=O)cc1	i	i	i	i	i	i
CC1CCCN(S(=O)(=O)c2ccc(NC(=O)C3CC(=O)N(C(C)(C)C)C3)cc2)C1 (configuration not stated)	i	i	i	i	i	i
O=C(Nc1nc2c(Br)cc(Br)cc2c(=O)s1)c1ccco1	i	i	i	i	nt	62
O=C(COC(=O)COc1ccccc1)Nc1ccc(S(=O)(=O)N2CCOCC2)cc1	i	i	i	i	i	i
COc1ccc(CN2C(=O)C(CC(=O)NCCCCc3ccccc3)CC(C(=O)N3CCCCCC3)=C2C)cc1 (configuration not stated)	nt	nt	nt	i	nt	i
O=C(c1ccc2nc(Cc3cccc(Cl)c3)oc2c1)N1CCC(O)CC1	i	i	i	i	i	i
CCN(C(=O)COC(=O)c1ccc[nH]c1=O)c1cccc2ccccc12	i	i	i	i	i	i
O=[N+]([O-])c1ccc(/C=N/n2c(CO)nc3ccccc32)s1	i	72	i	i	i	i
COc1ccccc1NS(=O)(=O)c1ccc2oc(SCc3ccc(F)cc3)nc2c1	i	i	i	i	i	i
COc1ccc(NS(=O)(=O)c2cc(NC(=O)CNC(=O)c3cccc(OC)c3)ccc2C)cc1	i	69	i	i	i	i
SMILES	Peg3 promoter	MITF TRPM1 inh	LMP1 NFkB inh	TROY signal inh	Shn3 3UTR inh	TWEAK Fn14 block
Cc1cc(SCC(=O)N/N=C/c2ccccc2C(=O)O)c(C)cc1Br	i	i	i	i	i	i
Cc1ccc(CNc2ncnc3ccc(-c4ccoc4C)cc23)o1	i	nt	nt	i	i	65
CCC(C)(C)n1nnnc1C(c1ccc(F)cc1)N1CCN(C(=O)c2ccco2)CC1 (configuration not stated)	i	i	i	i	i	i
Cn1cc(C(=O)N/N=C/c2ccc(Br)c([N+](=O)[O-])c2)c2ccccc21	52	nt	nt	i	i	i
CCCCn1cnc2c(c(-c3ccccc3)c(-c3ccccc3)n2Cc2ccco2)c1=N	i	nt	nt	i	i	i
CC(C)(O)C#Cc1ccc(N2C(c3ccsc3)=Cc3ccc(F)cc3C2c2c[nH]c3ccc(C#N)cc23)cc1 (configuration not stated)	nt	nt	nt	i	nt	i
COCCCN=C1NN=C(c2cc(C)n(-c3ccccc3F)c2C)CS1	i	i	i	i	i	59
COC(=S)Nc1cccc(C(F)(F)F)c1	i	i	i	i	i	i
CC(=O)Nc1cccc(C(=O)/C=C/c2ccc(Br)cc2)c1	101	i	i	i	i	67
CC(NC(=O)c1ccccc1Cl)C(=O)N1CCN(Cc2ccc3c(c2)OCO3)CC1 (configuration not stated)	i	i	i	i	i	i
COc1cccc(NC(=O)c2c(C)cc(C)cc2CC(C)(C)C(=O)O)c1	i	i	i	i	i	i
O=C(c1cnn2ccccc12)N(Cc1ccco1)C1CCCC1	i	nt	i	i	i	i
C[C@@H]1CCCCO[C@H](CN(C)Cc2ccc(C(F)(F)F)cc2)[C@H](C)CN([C@@H](C)CO)C(=O)c2cc(NC(=O)Cc3ccccc3)ccc2O1	50	nt	i	i	i	i
CCOC(=O)C1=CN(Cc2ccc(OC)cc2)C=C(C(=O)OCC)C1c1cccs1	i	i	i	i	i	i
C/[N+]([O-])=C\c1coc2ccccc2c1=O	i	i	i	i	i	i
CC(=O)c1ccc(NC(=S)Nc2cccc3ccccc23)cc1	i	i	i	72	i	i
Cc1nc(N2CCN(S(=O)(=O)c3ccc(F)cc3)CC2)c2c(-c3cccs3)csc2n1	i	i	i	i	i	i
O=C(CSc1nnc(-c2cccs2)o1)c1cccs1	i	i	i	i	i	i
COc1cccc(CN2CCN(C3CCOCC3)CC2CCO)c1 (configuration not stated)	i	i	i	i	i	i
COc1ccc(/C(C)=N/NC(=S)Nc2cc(C)ccc2C)cc1	i	i	i	i	i	i
OC[C@H]1O[C@@H](n2cnc3c(NC4CCCC4)ncnc32)[C@H](O)[C@@H]1O	i	i	i	i	i	i
C=CCNc1nc(N)c(C(=C(C#N)C#N)c2ccc(Br)cc2)s1	55.9	i	i	i	i	i
CCCS(=O)(=O)c1nc(S(=O)(=O)c2ccc(C)cc2)c(N2CCN(CC)CC2)s1	i	i	i	i	i	i
Cc1nc2ccccc2n1/N=C/c1ccc([N+](=O)[O-])s1	i	82	i	i	92	70
Cc1cc(SCC(=O)N/N=C/c2ccc(O)cc2O)c(C)cc1Br	i	i	i	i	93	i
Cc1ccc2nc(-c3ccc(NC(=O)COC(=O)c4ccc([N+](=O)[O-])o4)cc3)sc2c1	i	i	i	i	i	78
O=C(COc1cccc2ccccc12)N/N=C/c1ccncc1	i	i	i	i	i	i
